Laboratory results: PubChem BioAssay (NCATS)
Inconclusive results are not listed. Some compounds were tested as several samples or in several runs, with calls that do not always agree. The source made the active and inactive calls. Calls follow the shape of the dose curve; as a rule, active = well fitted inhibition curve with a large enough effect; inconclusive = small, poorly fitted or top-dose-only effect; inactive = flat fitted curve, though single readings scatter.

Tests used:
[1] = Drug repurposing screens with cells derived from glioblastoma tumor samples (AID 1345199); settings: GBM patient neurospheres viability, ATP luminescence, 48 h; also: nearly all actives have a fitted effect of over 40% in size
How it was run: (§1)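 Primary testing used CD133+ neurospheres from four GBM patients, seven concentrations, 48 h exposure and ATP-based viability; confirmation added three slower-growing patient lines.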

[2] = test system: astro; experiment: as above; settings: viability, ATP luminescence, 48 h; series mostly up to 45.9 µM
How it was run: as §1

[3] = at 20 µM (top of the series), tumour line C
[4] = at 21.2 µM (top of the series), tumour line B
[5] = at 21.2 µM (top of the series), tumour line D
[6] = at 21.3 µM (top of the series), tumour line A
[7] = at 45.9 µM (top of the series), tumour line B
[8] = at 45.9 µM (top of the series), tumour line D
[9] = at 46.1 µM (top of the series), tumour line C
[10] = at 46 µM (top of the series), tumour line A
% is scaled to controls: 0 for no effect and ±100 for the full control effect.

CCNCC(O)c1cccc(O)c1 (configuration not stated)
inactive: activity, negative = cell killing [1, 3] 5.83% | activity, negative = cell killing [1, 4] -15.1% | activity, negative = cell killing [1, 5] -23% | activity, negative = cell killing [1, 6] -30.1% | Potency [2]

C[N+]1([O-])[C@@H]2CC[C@H]1CC(OC(=O)C(CO)c1ccccc1)C2 (some centres not stated)
inactive: activity, negative = cell killing [1, 3] -19.4% | activity, negative = cell killing [1, 4] -4.66% | activity, negative = cell killing [1, 5] -20.9% | activity, negative = cell killing [1, 6] -44.8% | activity, negative = cell killing [1, 7] -7.07% | activity, negative = cell killing [1, 8] 8.25% | activity, negative = cell killing [1, 9] 21.1% | Potency [2]

S=C(S)N1CCNCC1
inactive: activity, negative = cell killing [1, 7] -3.67% | activity, negative = cell killing [1, 8] -4.89% | activity, negative = cell killing [1, 10] -30% | activity, negative = cell killing [1, 9] -13.9% | Potency [2]

CCC1(c2ccccc2)C(=O)NC(=O)N(C)C1=O (configuration not stated)
inactive: activity, negative = cell killing [1, 7] -7.4% | activity, negative = cell killing [1, 8] -10.2% | activity, negative = cell killing [1, 10] -23% | activity, negative = cell killing [1, 9] 7.87% | Potency [2]

CCC1C(C)=NN=C(c2ccc(OC)c(OC)c2)c2cc(OC)c(OC)cc21 (configuration not stated)
inactive: activity, negative = cell killing [1, 7] -16.7% | activity, negative = cell killing [1, 8] -19% | activity, negative = cell killing [1, 9] -6.07%

CC1(C)S[C@@H]2[C@H](N)C(=O)N2[C@H]1C(=O)O
inactive: activity, negative = cell killing [1, 3] -3.46% | activity, negative = cell killing [1, 4] -7.3% | activity, negative = cell killing [1, 5] -20.2% | activity, negative = cell killing [1, 6] -24.1% | Potency [2]

CN(C)[C@@H]1C(=O)C(C(N)=O)=C(O)[C@@]2(O)C(=O)C3=C(O)c4c(O)ccc(Cl)c4[C@@](C)(O)[C@H]3C[C@@H]12
inactive: activity, negative = cell killing [1, 3] -1.9% | activity, negative = cell killing [1, 4] -17.1% | activity, negative = cell killing [1, 5] 7.37% | activity, negative = cell killing [1, 6] -17.5% | Potency [2]

COc1ccc2c3c1O[C@H]1C(=O)CC[C@H]4[C@@H](C2)N(C)CC[C@]314
inactive: activity, negative = cell killing [1, 7] -6.83% | activity, negative = cell killing [1, 8] -23.5% | activity, negative = cell killing [1, 10] -21.5% | activity, negative = cell killing [1, 9] -7.26% | Potency [2]

CC(=O)Oc1ccc2c3c1O[C@H]1[C@@H](OC(C)=O)C=C[C@H]4[C@@H](C2)N(C)CC[C@@]341
inactive: activity, negative = cell killing [1, 7] 1.1% | activity, negative = cell killing [1, 8] -2.21% | activity, negative = cell killing [1, 9] -13.5% | activity, negative = cell killing ([1]; at 99.2 µM (top of the series), tumour line C) -29.8% | activity, negative = cell killing ([1]; at 108 µM (top of the series), tumour line B) -14.9% | Potency [2]
